About 83,000 compounds went through this panel and 20% of them were active in at least one assay; those are over-represented in the sample as a whole.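 Cells were grown in 96-well plates and exposed to the test compound at a single concentration for 48 hours; results are reported as percent growth, with values below 10 considered active.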 Unmarked numbers belong to inactive results. Activity calls are given as the source filed them.
Experiments:
Assay in all cases: NCI-60 one-dose screen, 48 h (100 = growth as untreated, 0 = no growth, -100 = all killed)
NCI-H23 lung = conditions: 10 µM unless noted
NCI-H322M lung = conditions: 10 µM unless noted
HOP-62 NSCLC = conditions: 10 µM unless noted
NCI-H460 lung = conditions: 10 µM unless noted
HOP-92 NSCLC = conditions: 10 µM unless noted
NCI-H522 lung = conditions: 10 µM
A549/ATCC NSCLC = conditions: 10 µM unless noted
786-0 renal = conditions: 10 µM unless noted
DU-145 prostate = conditions: 10 µM unless noted
K-562 leukemia = conditions: 10 µM unless noted
MALME-3M melanoma = conditions: 10 µM unless noted
MDA-MB-231 breast = conditions: 10 µM unless noted
RXF 393 renal = conditions: 10 µM unless noted
SF-268 CNS = conditions: 10 µM unless noted
SF-295 CNS = conditions: 10 µM unless noted
SF-539 CNS = conditions: 10 µM unless noted
UACC-257 melanoma = conditions: 10 µM unless noted
M14 melanoma = conditions: 10 µM unless noted

With `CCCCOC(=O)C1OC(Oc2ccc3c(C)cc(=O)oc3c2)[C@@H](OC(C)=O)C(OC(C)=O)C1OC(C)=O` (stereo not given in full) the growth (NCI-H23 lung) was 99.9%, the growth (NCI-H322M lung) was 104% and the growth (HOP-62 NSCLC) was 98.7%. For the same compound, the growth (NCI-H460 lung) was 105%, the growth (HOP-92 NSCLC) was 98.3% and the growth (NCI-H522 lung) was 88.8%. The growth (A549/ATCC NSCLC) was 96.3%, the growth (786-0 renal) was 98.5% and the growth (DU-145 prostate) was 104%. It also gave a growth (K-562 leukemia) of 106%, a growth (MALME-3M melanoma) of 89.1% and a growth (MDA-MB-231 breast) of 104%. For the same compound, the growth (RXF 393 renal) was 106%, the growth (SF-268 CNS) was 97.4% and the growth (SF-295 CNS) was 96.1%. For the same compound, the growth (SF-539 CNS) was 96%, the growth (UACC-257 melanoma) was 93.9% and the growth (M14 melanoma) was 93.9%.
`O=c1oc2ccccc2cc1-c1csc(N=Nc2c(O)[nH]c3ccc(Cl)cc23)n1` was tested, and the growth (NCI-H23 lung) was 101%, the growth (NCI-H322M lung) was 105% and the growth (HOP-62 NSCLC) was 117%. The growth (NCI-H460 lung) was 99.9%, the growth (HOP-92 NSCLC) was 114% and the growth (NCI-H522 lung) was 98.4%. For the same compound, the growth (A549/ATCC NSCLC) was 89.6%, the growth (786-0 renal) was 105% and the growth (DU-145 prostate) was 108%. For the same compound, the growth (K-562 leukemia) was 98.7%, the growth (MALME-3M melanoma) was 105% and the growth (MDA-MB-231 breast) was 102%. The growth (RXF 393 renal) was 129%, the growth (SF-268 CNS) was 98.4% and the growth (SF-295 CNS) was 98.6%. For the same compound, the growth (SF-539 CNS) was 94.5%, the growth (UACC-257 melanoma) was 80.1% and the growth (M14 melanoma) was 111%.
In the case of `COC(=O)c1c2c(c(C)[n+]([O-])c1C)C(=O)C=C(NCc1ccc(F)cc1)C2=O`, the growth (NCI-H23 lung) is reported as -46.2% (active), the growth (NCI-H322M lung) is reported as -6.43% (active) and the growth (HOP-62 NSCLC) is reported as -6.11% (active). The growth (NCI-H460 lung) was -0.65% (active), the growth (HOP-92 NSCLC) was -41.1% (active) and the growth (NCI-H522 lung) was -15.1% (active). The growth (786-0 renal) was 5.86% (active), the growth (DU-145 prostate) was -90.6% (active) and the growth (K-562 leukemia) was 1.64% (active). For the same compound, the growth (MALME-3M melanoma) was -97.8% (active), the growth (MDA-MB-231 breast) was -29.3% (active) and the growth (RXF 393 renal) was -22.2% (active). The growth (SF-268 CNS) was -1.99% (active), the growth (SF-295 CNS) was -80% (active) and the growth (SF-539 CNS) was -91.2% (active). The growth (UACC-257 melanoma) was -87.2% (active) and the growth (M14 melanoma) was -69.3% (active).
`COc1cccc(OC)c1OC(=O)c1ccccc1` gave a growth (NCI-H23 lung) of 100%, a growth (NCI-H322M lung) of 109% and a growth (HOP-62 NSCLC) of 110%. The growth (NCI-H460 lung) was 102%, the growth (HOP-92 NSCLC) was 82.5% and the growth (NCI-H522 lung) was 95.5%. The growth (A549/ATCC NSCLC) was 96.5%, the growth (786-0 renal) was 106% and the growth (DU-145 prostate) was 119%. For the same compound, the growth (K-562 leukemia) was 105%, the growth (MALME-3M melanoma) was 106% and the growth (RXF 393 renal) was 109%. It also gave a growth (SF-268 CNS) of 111%, a growth (SF-295 CNS) of 79.5% and a growth (SF-539 CNS) of 99.1%. It also gave a growth (UACC-257 melanoma) of 99.5% and a growth (M14 melanoma) of 109%.
In the case of `COc1cc(/C=N/NC(=O)c2cnn3c2NC(c2ccccc2)C3)cc(OC)c1OC` (stereo not given), the growth (NCI-H23 lung) is reported as 102%, the growth (NCI-H322M lung) is reported as 84% and the growth (HOP-62 NSCLC) is reported as 71.2%. It also gave a growth (NCI-H460 lung) of 26.7%, a growth (HOP-92 NSCLC) of 76% and a growth (NCI-H522 lung) of 35.5%. The growth (A549/ATCC NSCLC) was 64.8%, the growth (786-0 renal) was 88% and the growth (DU-145 prostate) was 90.8%. It also gave a growth (K-562 leukemia) of 31.6%, a growth (MALME-3M melanoma) of 65.2% and a growth (MDA-MB-231 breast) of 67.1%. The growth (RXF 393 renal) was 87.7%, the growth (SF-268 CNS) was 81.4% and the growth (SF-295 CNS) was 53.1%. For the same compound, the growth (SF-539 CNS) was 68.1%, the growth (UACC-257 melanoma) was 86.5% and the growth (M14 melanoma) was 50.3%.
`CCCCC1COc2cccc3c(SCC(=O)N(C)c4cccc5ccccc45)cc[n+]1c23` (stereo not given) was tested, and the growth (NCI-H23 lung) was 104%, the growth (NCI-H322M lung) was 110% and the growth (HOP-62 NSCLC) was 106%. It also gave a growth (NCI-H460 lung) of 107%, a growth (HOP-92 NSCLC) of 105% and a growth (NCI-H522 lung) of 83.5%. The growth (A549/ATCC NSCLC) was 103%, the growth (786-0 renal) was 98.3% and the growth (DU-145 prostate) was 105%. The growth (K-562 leukemia) was 88.4%, the growth (MALME-3M melanoma) was 107% and the growth (MDA-MB-231 breast) was 110%. For the same compound, the growth (RXF 393 renal) was 115%, the growth (SF-268 CNS) was 112% and the growth (SF-295 CNS) was 96.5%. It also gave a growth (SF-539 CNS) of 96.7%, a growth (UACC-257 melanoma) of 101% and a growth (M14 melanoma) of 82.8%.
`COc1ccc(C2=NOC(CC(=O)N(CCO)CCO)C2)cc1OC1CCCC1` (stereo not given) gave a growth (NCI-H23 lung) of 99.9%, a growth (NCI-H322M lung) of 107% and a growth (HOP-62 NSCLC) of 102%. It also gave a growth (NCI-H460 lung) of 103%, a growth (HOP-92 NSCLC) of 94.1% and a growth (NCI-H522 lung) of 98.3%. The growth (786-0 renal) was 92.7%, the growth (DU-145 prostate) was 105% and the growth (K-562 leukemia) was 121%. The growth (MALME-3M melanoma) was 111%, the growth (MDA-MB-231 breast) was 103% and the growth (RXF 393 renal) was 102%. It also gave a growth (SF-268 CNS) of 97%, a growth (SF-295 CNS) of 97.1% and a growth (SF-539 CNS) of 104%. The growth (UACC-257 melanoma) was 102% and the growth (M14 melanoma) was 92.2%.
For `COc1ccc(/C=N\N2CCOCC2)cc1OC1CCCC1`, the growth (NCI-H23 lung) was 99%, the growth (NCI-H322M lung) was 107% and the growth (HOP-62 NSCLC) was 97%. It also gave a growth (NCI-H460 lung) of 105%, a growth (HOP-92 NSCLC) of 93.1% and a growth (NCI-H522 lung) of 95.6%. For the same compound, the growth (786-0 renal) was 93.6%, the growth (DU-145 prostate) was 102% and the growth (K-562 leukemia) was 108%. For the same compound, the growth (MALME-3M melanoma) was 127%, the growth (MDA-MB-231 breast) was 110% and the growth (RXF 393 renal) was 113%. The growth (SF-268 CNS) was 94.8%, the growth (SF-295 CNS) was 98.1% and the growth (SF-539 CNS) was 94.9%. For the same compound, the growth (UACC-257 melanoma) was 102% and the growth (M14 melanoma) was 92.7%.

Reference: PubChem BioAssay (NCI)
